# High-throughput results from PubChem.
# IL-1B inflam inh – blocks inflammasome-driven IL-1 beta release; THP-1 LPS/ATP IL-1B secretion, AlphaLISA, 16 h; stronger effect = lower value; AID 743279; activity change, % at 57.5 µM; hit rate 4.7% among 360,000; in the data active means activity change below about -50%; inconclusive means mostly about -30% to -49%
#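 Secreted IL-1B measured by AlphaLISA bead assay after 16 h compound exposure of THP-1 cells; compounds (final up to 57.5 uM) added 1 h before LPS (250 ng/mL) and ATP (1.25 mM) stimulation; lower signal means less secretion.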
# TDP1 inh – TDP1 (human) enzyme inhibition. Q9NUW8. recombinant TDP1, AlphaScreen DNA substrate cleavage. Potency, µM (doses to about 130 µM), for inactives: at the highest dose activity change, negative = inhibition, most hits filed as inhibitors. hit rate 0.28% among 350,000; further: potency means the concentration at half of the fitted maximal effect; nearly all actives have a fitted effect of over 40% in size
# Target sequence (Q9NUW8 whole entry, looked up): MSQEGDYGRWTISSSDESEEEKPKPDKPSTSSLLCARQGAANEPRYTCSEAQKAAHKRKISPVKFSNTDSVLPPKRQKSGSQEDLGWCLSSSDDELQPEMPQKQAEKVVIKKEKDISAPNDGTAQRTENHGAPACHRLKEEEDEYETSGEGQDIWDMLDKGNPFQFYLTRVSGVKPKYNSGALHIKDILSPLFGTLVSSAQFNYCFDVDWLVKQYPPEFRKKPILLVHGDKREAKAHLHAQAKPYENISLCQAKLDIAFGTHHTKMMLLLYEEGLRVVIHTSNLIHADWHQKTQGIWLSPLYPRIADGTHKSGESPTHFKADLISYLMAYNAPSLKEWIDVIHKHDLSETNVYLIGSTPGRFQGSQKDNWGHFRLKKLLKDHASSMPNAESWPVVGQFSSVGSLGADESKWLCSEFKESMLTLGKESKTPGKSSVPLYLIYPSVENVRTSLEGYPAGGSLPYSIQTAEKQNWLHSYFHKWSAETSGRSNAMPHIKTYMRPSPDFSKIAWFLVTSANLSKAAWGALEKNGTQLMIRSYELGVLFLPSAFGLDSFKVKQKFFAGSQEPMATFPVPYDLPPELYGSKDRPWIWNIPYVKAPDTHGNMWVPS
#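 Here, a 5' biotin and 3' phosphotyrosine-FITC DNA oligonucleotide reports Tdp1 activity: intact substrate bridges AlphaScreen beads, while cleavage leaves a 3' phosphate and drops signal. All incubations at room temperature.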
# Giardia killer – kills Giardia lamblia; Giardia lamblia trophozoite viability; activity change, % at 7.66 µM, hits read low; hit rate 0.15% among 340,000; AID 540267; in the data active means activity change below about -80%; inconclusive means between about -30% and that limit;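 further: parasites exposed to compound for two days anaerobically before the ATP read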
#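 Trophozoites 100 cells/well + cpd; 48 hrs, 37 deg C, anaerobic. ATPLite 1-Step added, 15-30 min RT, luminescence read (ATP-based viability).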
# DT40 TDP1 CPT – growth inhibition of DT40 Tdp1-/-;hTDP1 cells with camptothecin (screen for TDP1 inhibitors) | AID 686979 | hit rate 12% among 420,000 | chicken DT40 Tdp1-/-;hTDP1 cells + 20 nM CPT, ATP luminescence, 48 h | Potency, µM (series often up to 46.2 µM), for inactives: at the top dose activity change, negative = growth inhibition, usual class: inhibitors; further: potency means the concentration at half of the fitted maximal effect; nearly all actives have a fitted effect of over 55% in size
#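 Chicken DT40 Tdp1-/- cells complemented with human TDP1, 400 cells/well, exposed to compounds plus 20 nM camptothecin for at least 48 h at 37 C; viability read as ATP content by CellTiter-Glo luminescence.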
# ELG1 repair inh – blocks ELG1-dependent DNA repair in HEK293T cells. AID 504467. HEK293T ELG1-luciferase reporter, luminescence, 16 h; DNA damage induced by 5-fluorouridine. hit rate 2.3% among 330,000. Potency, µM (highest dose often 46.1 µM), for the others: top-dose activity change, negative = inhibition, hits mostly inhibitors; further: potency means the concentration at half of the fitted maximal effect; nearly all actives have a fitted effect of over 55% in size
#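 In this reporter screen, reduction of luminescence relative to DMSO vehicle indicated activity. Compounds and 5-fluorouridine were added together to 2,000 cells per well, incubated for 16 hr at 37 °C, then developed with ONE-Glo.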
# DT40 TDP1 no CPT – qHTS for Inhibitors of human tyrosyl-DNA phosphodiesterase 1 (TDP1): qHTS in cells in absence of CPT. DT40 Tdp1-/- hTDP1 cells, no CPT, ATP luminescence, 48 h. hit rate 15% among 420,000. Potency, µM (titrated, usually from 46.2 µM), for the others: at the top dose activity change, negative = growth inhibition, hits mostly inhibitors; further: potency means the concentration at half of the fitted maximal effect; nearly all actives have a fitted effect of over 55% in size
#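 Growth kinetics read by CellTiter-Glo luminescence after ≥48 hr at 37 °C. Cells: DT40 Tdp1-/- stably carrying human TDP1, 400 per well, compound exposure in the absence of CPT (DMSO vehicle).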
# Active calls of the source: *; u = inconclusive; x = no result given; [ ] = another dose, or the depositor's remark. Sampled rows, rich in hits. Any-hit rate of the full collection: about 19%. Unless noted, the call rests on the fitted dose curve; in most records, active means well fitted curve in the direction sought with a large enough effect; inconclusive means small, poorly fitted or top-dose-only effect, or another doubt; inactive means no such curve, though single readings can be large; an effect the other way counts as inactive or inconclusive. On the % scale 0 is the no-effect control and ±100 the full control effect.
SMILES,IL-1B inflam inh,TDP1 inh,Giardia killer,DT40 TDP1 CPT,ELG1 repair inh,DT40 TDP1 no CPT
CC(C)C1C(=O)N(Cc2cn(CCC3OCCCO3)nn2)CCS(=O)(=O)N1Cc1ccc(-c2cccc(N(C)C)c2)cc1 (stereo not given),6.7,x,x,4.5%,x,-3.1%
CN(C)S(=O)(=O)c1cccc(N=C2NN=C(c3ccccc3)CS2)c1,-57.4*,7.9%,-5.3,18.4µM*,u,7.31µM*
CN(CC(=O)Nc1ccc(Cl)cc1)c1ccc(S(=O)(=O)N2CCCCC2)cc1[N+](=O)[O-],-60.6*,5.3%,-2.9,18.4µM*,18.4µM*,u
COc1ccc(C(=O)N2CCN(C(=O)C3COc4ccccc4O3)CC2)cc1OC (stereo not given),0.0,2.9%,-10.7,-8.2%,-20.9%,3.9%
COc1cc(CCC(N)c2cccc(O)c2)cc(OC)c1OC (stereo not given),-1.3,x,-0.8,13.1%,x,-6.4%
Cc1c(CCO)sc[n+]1CC(=O)OCCC12CC3CC(CC(C3)C1)C2,0.0,1.9%,-18.1,u,-14.1%,u
Cc1cccc(N=C2NN=C(c3ccccc3F)CS2)c1C,-4.3,2.5%,-8.0,-27.2%,u,u
O=C(NCc1ccccc1Cl)[C@H]1CCCN1C(=O)[C@H]1CCCN1C(=O)c1cccc2ccccc12,-3.2,x,x,-19.9%,x,u
CN(C)CCNC(=O)c1cccc2nc3cccc(F)c3nc12,-116.2*,x,-2.7,0.082µM*,x,0.259µM*
CC(=O)OC[C@@]12C(=O)[C@@H](O)[C@@H](C)[C@]3(C[C@@H](c4ccoc4)O[C@@H]3OC(C)=O)[C@H]1CCC[C@]21CO1,x,8.1%,x,3.8%[9.04 µM],x,4.0%[9.04 µM]
O=C1CS/C(=N/N=C/c2ccccc2OS(=O)(=O)c2ccccc2)N1,23.0,1.3%,-12.7,1.03µM*,2.7%,1.03µM*
CCc1cccc2c(C(=O)CN3C(=O)NC4(CCCCC4)C3=O)c[nH]c12,-2.0,0.4%,-5.8,5.8µM*,u,5.8µM*
C=CCN(CC=C)C(=O)c1ccc(OC2CCN(Cc3ccccn3)CC2)cc1,-8.9,3.0%,15.6,3.4%,2.6%,-9.4%
O=C(Nc1ccc(S(=O)(=O)N2CCOCC2)cc1)c1ccc(Cl)c([N+](=O)[O-])c1,-96.1*,x,-3.6,13µM*,x,13µM*
Cn1cnnc1SCC(=O)Nc1ccc2nc(SCc3cccc4ccccc34)sc2c1,-16.5,5.1%,-12.9,23.1µM*,-19.1%,u
CC(C)CCNC(=O)C1CCN(Cc2cccc(OCc3ccccc3)c2)CC1,-57.1*,x,-4.2,-19.9%,u,u
COc1ccc(/C=C2/SC(=S)N(Cc3ccccc3)C2=O)cc1O,u,x,22.9,-27.4%,u,-11.1%
O=C1OCCC1Sc1nnc2c(n1)[nH]c1ccccc12 (stereo not given),x,x,8.9,11.6%,x,-3.1%
O=C(Nc1cnn(Cc2ccc(Cl)cc2Cl)c1)c1noc2c1CCc1ccccc1-2,x,6.4%,x,16.4µM*,x,u
O=C(Cn1cnc2onc(-c3ccc(F)cc3)c2c1=O)Nc1ccc(F)c(Cl)c1,x,-7.4%,x,9.2µM*,x,u
CCC(=O)N(CCCN(C)C)c1nc(-c2cc(OC)ccc2OC)cs1,u,7.9%,-5.9,-18.4%,5.4%,-7.9%
O=C(/C=C/c1ccc(F)cc1)c1ccccc1Br,u,-5.7%,14.1,u,-23.7%,16.4µM*
S=C(Nc1ccc2c(c1)OCO2)N1CCN(Cc2ccco2)CC1,u,1.2%,u,u,u,2.9%
CN(C)NC1=CC(=[N+]2CCCC2)CC(C)(C)C1,6.0,3.5%,-3.1,10.7%,3.4%,u
CC(C)Oc1ccc(CNC(=O)c2ccc3c(c2)nc2n3CCOC2)cc1,x,8.1%,x,3.0%,x,-4.7%
SMILES,IL-1B inflam inh,TDP1 inh,Giardia killer,DT40 TDP1 CPT,ELG1 repair inh,DT40 TDP1 no CPT
CN(C(=O)c1cccc(NC(=O)Cc2cccc(NC(=O)C3CCCN(C(=O)CCc4ccccc4)C3)c2)c1)C1CCC1 (stereo not given),-18.1,x,9.1,u,x,20.6µM*
Nc1ncnc2c1ncn2[C@@H]1O[C@H](CNCc2ccc(OCC(=O)Nc3ccccn3)cc2)[C@@H](O)[C@H]1O,9.0,0.0%,7.6,u,u,-22.3%
CCCc1nc2ccc(NC(C)=O)cc2c(=O)n1Cc1ccc(Cl)cc1,u,1.2%,-18.2,u,u,23.1µM*
Cc1cc(NC(=O)CCC(=O)N(CC(=O)NCC2CCCO2)c2ccc3c(c2)OCCO3)no1 (stereo not given),5.7,3.6%[56.1 µM],-17.0,-5.1%,3.7%,-0.7%
NC(=O)c1ccc2c(=O)n3c(-c4cccs4)csc3nc2c1,-4.6,0.0%,16.1,-22.8%,u,-13.7%
O=C(COc1ccc(Br)cc1CNC1CCCC1)Nc1ccccc1,-62.6*,0.0%,9.8,u,-7.7%,18.4µM*
O=C(Cc1ccccc1)Nc1ccc(Cl)cn1,u,5.1%,-0.9,4.4%,u,7.5%
CC1CCCN(C(=O)Cn2nnc(-c3ccc(N(C)C)cc3)n2)C1 (stereo not given),8.4,x,-12.3,4.7%,13.8%,-21.8%
COc1ccc(OCC(O)CN2CCCCC2)cc1 (stereo not given),13.6,4.9%,6.4,-0.7%,12.1%,3.9%
CCC(CC)C(=O)Nc1cccc(-c2nc3ccccc3s2)c1,x,1.6%,x,20.6µM*,x,u
CCc1ccc(CN(C)C(=O)c2cc(COc3cncc(Cl)c3)on2)cc1,-21.7,x,x,u,x,u
CCCn1nc(NC(=O)COC)c2cc3cccc(C)c3nc21,-20.1,x,4.3,u,-3.8%,16.4µM*
O=C1/C(=C\c2cc(Cl)c(O)c(Cl)c2)SC(=S)N1Cc1ccccc1,-18.9,x,-4.9,6.51µM*,u,2.31µM*
CCOc1ccccc1C(=O)N(Cc1cccs1)c1ccc(Cl)cc1,x,-0.5%,x,16.4µM*,x,10.3µM*
c1ccc2c(c1)oc1c(NCC3CCCO3)ncnc12 (stereo not given),117.1,4.8%,10.1,u,u,18.4µM*
CCN(CC)CCNC(=O)c1nn(-c2ccc(Cl)cc2)c2c1CCc1cc(OC)ccc1-2,-102.9*,x,-11.4,u,x,20.6µM*
Cc1ccc2ccc3cc(C(=O)N4CCN(c5ccccc5F)CC4)nc3c2[nH]1,x,1.1%,x,u,x,16.4µM*
O=C(Cc1coc2ccc3ccccc3c12)Nc1nnc(C2CC2)s1,28.8,3.1%,24.0,u,-0.2%,23.1µM*
CC1CCCC(C)N1C(=O)COC(=O)c1ccc2c(c1)OCO2 (stereo not given),12.8,1.0%,21.4,-0.7%,u,29.1µM*
